The list is not random: actives were taken first. Their share in the collection is about 3.5%.
Mtb bLac sens: beta-lactam sensitization of Mtb H37Rv. M. tuberculosis H37Rv growth with meropenem, percent inhibition. inhibition, % at 25 µM. 330,000 tested, 0.27% active; call rule not given here;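 note: growth measured after seven days incubation then overnight dye step; 0% = bacteria only wells and 100% = bacteria with antibiotic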
Mtb FBA inh: Mtb fructose-bisphosphate aldolase inhibition | P9WQA3 | purified M. tuberculosis FBA, fluorescence read-out | inhibition, % at 1 µM | 360,000 tested, 2.3% active | AID 588726; in the data active = inhibition above about 27%;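 note: 0% = vehicle and 100% = reference inhibitor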
GDH-TPI inh: inhibits GDH-TPI coupling enzymes, artifact for Mtb FBA screen. GDH-TPI coupled enzyme counterscreen, NADH absorbance. inhibition, % at 4.8 µM. 360,000 tested, 1.2% active. AID 588335; in the data active = inhibition above about 30%;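 note: 0% = DMSO wells and 100% = wells lacking the enzyme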
Rv3671c inh: inhibitors of M. tuberculosis serine protease Rv3671c | inhibition, % at 5.96 µM | 320,000 tested, 0.048% active; in the data active = inhibition above about 38%;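 note: extracellular domain of Rv3671c used as enzyme; 0% = enzyme with DMSO and 100% = no enzyme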
Mtb UGM inh: inhibitors of M. tuberculosis UDP-galactopyranose mutase. P9WIQ1. purified UGM, fluorescence polarization probe displacement. inhibition, % at 10 µM. 320,000 tested, 0.06% active; in the data active = inhibition above about 10%, passing the limit was not always enough
Target sequence (P9WIQ1 whole entry, looked up): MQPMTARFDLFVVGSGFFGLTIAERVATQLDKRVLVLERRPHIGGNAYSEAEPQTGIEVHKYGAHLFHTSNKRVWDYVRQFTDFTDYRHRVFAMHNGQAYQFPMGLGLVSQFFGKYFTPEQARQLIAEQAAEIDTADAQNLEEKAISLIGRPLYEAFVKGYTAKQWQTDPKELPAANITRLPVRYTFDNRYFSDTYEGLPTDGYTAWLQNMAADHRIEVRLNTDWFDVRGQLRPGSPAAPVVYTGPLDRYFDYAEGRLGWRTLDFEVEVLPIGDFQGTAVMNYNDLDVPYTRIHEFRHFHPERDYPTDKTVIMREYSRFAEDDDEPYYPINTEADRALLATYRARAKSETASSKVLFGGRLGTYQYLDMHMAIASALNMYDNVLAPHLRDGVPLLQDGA
Active calls of the source: *; ? = inconclusive; . = not tested or not shown; + = active, no number.

SMILES	Mtb bLac sens	Mtb FBA inh	GDH-TPI inh	Rv3671c inh	Mtb UGM inh
Cc1ccc2oc(=O)c3cc(C(=O)NCCCN4CCCC(C)C4)sc3c2c1 (stereo not drawn)	0	5	27	-2	3
CCOC(=O)c1cc(=O)n2c(nc3ccccc32)[nH]1	18	+	16	3	1
Cc1cccc(C(=O)Nc2cc(=O)n(C)c(=O)n2C)c1	1	0	-6	-2	1
COc1cc(C(=O)NNC(=O)/C=C/c2ccccc2)cc(OC)c1OC	3	2	10	-1	1
Oc1ccccc1C=Nc1ccccc1-c1nc2ccccc2[nH]1	-1	128*	18	-8	1
C1=C(c2ccccc2)Nc2nnnn2C1	11	87*	0	-1	-1
O=C1CCc2cc(S(=O)(=O)NCCC(=O)NC3CCCCC3)ccc2N1	-1	-1	1	2	1
COc1cc(OC)c2c(C)cc(=O)oc2c1	27	+	21	7	4
CN(C)S(=O)(=O)c1ccc2c(c1)C(=NNC(N)=O)c1cc(S(=O)(=O)N(C)C)ccc1-2	7	-3	18	.	0
Cc1sc2ncnc(N/N=C/c3ccccc3O)c2c1C	91	0	35*	25	0
Cc1ccc(-c2nc3ccc(Cl)cn3c2Cc2cccc(F)c2)cc1	.	6	.	.	.
Cc1cccc(Nc2nc(-c3c(C)nc4ccccn34)cs2)c1	3	1	7	0	-1
CC(=O)Nc1ccc(NC(=O)CSc2nnnn2-c2ccc(F)cc2)cc1	0	3	-5	-4	1
Cc1c(CCC(=O)O)c(=O)oc2cc(O)ccc12	-8	+	20	-3	2
Cn1c2ccccc2c(=O)c2ccc(C#Cc3ccccn3)cc21	12	.	.	-21	-1
Cc1cc(/C=C(\C#N)C(=O)O)c(C)n1-c1ccc(Br)cc1	-3	0	32*	-11	1
CC(CNS(=O)(=O)c1ccc2c(c1)CC(=O)N2C)c1ccccc1 (stereo not drawn)	-3	1	2	-5	4
CCOC(=O)c1nn(-c2ccccc2C)c(=O)cc1OCC(=O)Nc1cccc(OC)c1	3	1	4	4	.
CCOc1ccccc1OCC(=O)Nc1nc2ccccc2[nH]1	17	5	2	-9	1
CCCCN(C(=O)c1cccc(S(=O)(=O)N(CC)c2ccccc2)c1)c1c(N)n(CC(C)C)c(=O)[nH]c1=O	.	0	5	.	.
CCOC(=O)c1cc(-c2ccc(OC)cc2)nc2c1c(C)nn2CCC(N)=S	1	6	13	-9	-1
COc1ccccc1-c1nc(C#N)c(NCc2ccc(F)cc2)o1	22	113*	14	8	-2
O=C(O)COc1ccc(/C=C/c2ccc3cccc([N+](=O)[O-])c3n2)cc1	92	-4	26	6	.
CCNC(=O)/C(C#N)=C/c1c(N2CCCCCC2)nc2ccccn2c1=O	-1	135*	19	-10	1
COc1cccc(C2C(C(N)=O)=C(C)Nc3nc(CCCO)nn32)c1 (stereo not drawn)	?	0	16	13	-1
SMILES	Mtb bLac sens	Mtb FBA inh	GDH-TPI inh	Rv3671c inh	Mtb UGM inh
Cc1ccc(/C=N/NC(=O)c2nnn(-c3nonc3N)c2C(C)C)o1	7	0	44*	2	0
CCOC(=O)Nc1ccc([N+](=O)[O-])cc1OC	1	0	14	-1	-5
Nc1nc2ccc(O)cc2s1	-5	5	2	2	2
O=C(NCc1ccc2c(c1)OCO2)c1c(-c2ccccc2)sc2ccccc12	0	5	18	1	1
COC(=O)C1=C(c2ccc(OC(F)(F)F)cc2)C[C@@H]2CC[C@H]1N2C(=O)NCCNC(C)=O	4	1	2	4	2
CCOC(=O)/C=c1\s/c(=C\c2c(OC)ccc3ccccc23)c(=O)n1CC(=O)NCC1CCCO1 (stereo not drawn)	.	-3	38*	-28	5
COc1ccc(/C=C(/NC(=O)c2ccccc2)C(=O)N/N=C/c2sccc2C)cc1	-1	-1	52*	0	-1
Cn1c(C(=O)NCC2CCCO2)cc2c(=O)n3ccccc3nc21 (stereo not drawn)	-4	+	14	0	1
O=c1oc2ccccc2c2c1SC(C(F)(F)F)C2 (stereo not drawn)	-3	+	12	1	-2
COc1cc(NC(=O)Cc2cccc3ccccc23)c(C(=O)O)cc1OC	5	3	7	4	0
COc1cccc(/C=C2\SC(=O)N(CCC(=O)N3CCCCC3CCO)C2=O)c1 (stereo not drawn)	1	-1	31*	-8	1
Cc1cc2c(C)nc(-c3ccccc3)nc2o1	-9	2	1	-2	0
COC(=O)c1cccn(CC(=O)c2ccc(Cl)cc2Cl)c1=O	-6	-2	4	3	0
ClCCN(CCCl)c1ccc(C=Cc2ccncn2)cc1	.	0	12	.	.
Cn1nc(NC(=O)C(F)(F)F)c2ncc(-c3ccccc3)nc21	.	6	32*	.	.
CN(C)c1ccc2nc3c(=O)[nH]c(=O)nc-3n(CC(O)C(O)C(O)CO)c2c1 (stereo not drawn)	13	-12	7	-392	61*
N#CC(C#N)=CNc1cccnc1	-8	5	43*	-3	1
CCOc1ccc(OCCNC(=O)c2ccc3c(c2)nnn3CC)cc1	-2	2	3	3	-7
CC(C)OC(=O)c1c(N)n(CC2CCCO2)c2nc3ccccc3nc12 (stereo not drawn)	3	190*	9	-15	3
Fc1ccc(C[n+]2c(-c3ccccc3)cc(-c3ccccc3)cc2-c2ccccc2)cc1	94	.	.	-3	1
O=C(C1CCCCC1)N1C[C@@H](O)[C@H](n2cc(-c3ccc(F)cc3)nn2)C[C@@H]1c1ccccc1	.	5	5	.	.
C/C(=N/NC(=O)c1ccccn1)c1ccc(O)cc1	99	0	32*	9	-2
COc1ccc(N=Cc2c(O)n(C)c(=O)n(C)c2=O)cc1	84	1	26	1	3
CCC1(C)SC(N)=NN1C(C)=O (stereo not drawn)	13	-1	3	4	-2
COc1ccc(-c2ccc(C#N)c(SCC(=O)OCc3ccccc3)n2)cc1OC	99	+	23	1	-1
SMILES	Mtb bLac sens	Mtb FBA inh	GDH-TPI inh	Rv3671c inh	Mtb UGM inh
O=c1oc(CCO)cc2ccc(-c3ccc4[nH]ccc4c3)cc12	0	5	14	-2	0
CCOCCC(=O)Nc1ccc2c(c1)c(=O)n(C)n2Cc1cccc(C(F)(F)F)c1	.	177*	10	.	.
O=C(NCCc1ccccc1)C1CCN(C(=O)c2ccc([N+](=O)[O-])cc2)CC1	-7	6	12	-4	3
O=C(Nc1ccc(S(=O)(=O)NCC2CCCO2)cc1)c1cccc(F)c1 (stereo not drawn)	-5	-1	0	-7	-2
O=C(O)CC1S/C(=N/N=C/c2ccc(-c3ccccc3[N+](=O)[O-])o2)NC1=O (stereo not drawn)	2	-5	40*	-68	-3
Nc1nc(NCCO)nc(NCC2CCCO2)c1[N+](=O)[O-] (stereo not drawn)	2	-1	37*	-12	0
COc1ccc(-c2c(C)c3ccc(O)cc3oc2=O)cc1OC	-1	+	9	-1	1
